NPR1 antag = antagonists of human natriuretic peptide receptor Npr1. HEK293 hNpr1 GloSensor cGMP, ANP-stimulated luminescence. Potency, µM (top dose mostly 46.3 µM), inactives show at the highest dose activity change, negative = inhibition, most hits filed as inhibitors. 1.6% of 76,000 active. AID 1347048; calls by dose curve; further: on the % scale 0 is the no-effect control and ±100 the full control effect; nearly all actives have a fitted effect of over 60% in size
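Compound pre-incubated 30 min at room temperature on GloSensor-loaded HEK293 cells stably carrying hNpr1 and the pGS-40F cGMP biosensor. Stimulation uses hNppA at 0.1 nM final; luminescence is taken at baseline and 20 min post-agonist.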
3T3 cytotox = NIH 3T3 cell cytotoxicity; 4.3% of 94,000 active; AID 1345082; Potency, µM (titrated, usually from 96.7 µM), inactives show at the top dose activity change, negative = cytotoxicity, usual class: inhibitors; NIH 3T3 viability, CellTiter-Glo ATP luminescence, 48-72 h; further: on the % scale 0 is the no-effect control and ±100 the full control effect; nearly all actives have a fitted effect of over 55% in size
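Cytotoxicity was measured by CellTiter-Glo ATP luminescence after 48 or 72 h compound exposure at 37 °C. Mouse NIH 3T3 fibroblasts were seeded at 400 cells/well and dosed by 23 nL pin transfer.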
FLuc inh-1 = blocks purified firefly luciferase enzyme activity. P08659. 2.5% of 76,000 active. purified P. pyralis luciferase, luminescence, biochemical. AID 1347043. Potency, µM (highest dose often 115 µM), actives largely listed as inhibitors; further: on the % scale 0 is the no-effect control and ±100 the full control effect; nearly all actives have a fitted effect of over 65% in size
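Inhibitors were tested against purified firefly luciferase in a biochemical, low-substrate format (both substrates at 10uM) and luminescence measured with a CCD imager.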
HEK cytotox = cytotoxic compounds in HEK 293 cells. 6.6% of 94,000 active. HEK 293 viability, ATP luminescence (CellTiter-Glo), 48-72 h. AID 1345083. Potency, µM (highest dose often 115 µM), for the others: at the top dose activity change, negative = cytotoxicity, usual class: inhibitors; further: on the % scale 0 is the no-effect control and ±100 the full control effect; nearly all actives have a fitted effect of over 60% in size
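qHTS cytotoxicity; HEK 293, 250 cells/well; compound pinned; 48 or 72 hr, 37 degree Celsius, 5% CO2, 95% humidity; CellTiter-Glo, 10 min RT; luminescence (ATP).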
GPT2 inhibitor = blocks human glutamate pyruvate transaminase 2 | Q8TD30 | Potency, µM (doses to about 57.7 µM), for inactives: top-dose activity change, negative = inhibition, hits mostly inhibitors | 0.25% of 100,000 active | Recombinant GPT2, coupled pyruvate oxidase/HRP Amplex Red fluorescence | AID 1671188; further: on the % scale 0 is the no-effect control and ±100 the full control effect; nearly all actives have a fitted effect of over 60% in size
Target sequence (Q8TD30 whole entry, looked up): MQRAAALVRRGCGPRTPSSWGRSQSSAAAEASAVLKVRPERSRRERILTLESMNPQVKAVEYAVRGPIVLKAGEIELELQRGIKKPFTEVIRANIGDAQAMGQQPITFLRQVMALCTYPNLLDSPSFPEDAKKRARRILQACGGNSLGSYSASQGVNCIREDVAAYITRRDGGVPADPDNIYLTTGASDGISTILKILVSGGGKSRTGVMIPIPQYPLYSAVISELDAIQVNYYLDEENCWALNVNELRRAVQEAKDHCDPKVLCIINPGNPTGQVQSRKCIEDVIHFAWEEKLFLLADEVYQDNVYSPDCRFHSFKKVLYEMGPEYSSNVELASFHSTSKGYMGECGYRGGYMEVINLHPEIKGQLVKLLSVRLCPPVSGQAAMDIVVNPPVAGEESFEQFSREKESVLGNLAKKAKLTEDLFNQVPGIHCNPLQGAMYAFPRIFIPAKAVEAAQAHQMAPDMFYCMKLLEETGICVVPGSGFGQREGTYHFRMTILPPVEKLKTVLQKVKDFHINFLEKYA
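GPT2 10ng/uL, a-KG 250uM, L-Ala 2mM, HEPES pH7.5 + 0.0001% Tween; 30 min RT. Then Amplex mix (PO/HRP/ThPP), 30 min RT dark, fluorescence. AOA 50uM used as positive control.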
FLuc SDR -ATP = binders stabilizing firefly luciferase, without ATP; shares compounds with FLuc inh-1; Purified FLuc-C-HiBiT, Nano-Glo HiBiT luminescence, no ATP; Potency, µM (top dose mostly 32.7 µM), without a hit: top-dose activation (signal gain), actives largely listed as activators; 7.8% of 1,300 active; AID 1963318; further: nearly all actives have a fitted effect of over 55% in size
FLuc SDR ATP = binders stabilizing firefly luciferase, plus ATP; 8.7% of 1,300 active; AID 1963319; shares compounds with FLuc inh-1; purified FLuc-C-HiBiT + ATP, HiBiT complementation luminescence; Potency, µM (titrated, usually from 32.7 µM), for the others: at the top dose activation (gain of signal), actives largely listed as activators;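 further: signal reports ligand binding via conformational change of the enzyme rather than luciferase catalysis; % of control where 0% means no effect; nearly all actives have a fitted effect of over 55% in size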
FLuc inh-2 = inhibitors of firefly luciferase enzymatic activity. shares compounds with FLuc inh-1. purified FLuc-C-HiBiT enzyme, luciferin luminescence. 42% of 1,300 active. Potency, µM (titrated, usually from 32.7 µM), for inactives: at the top dose activity change, negative = inhibition, usual class: inhibitors; further: on the % scale 0 is the no-effect control and ±100 the full control effect; nearly all actives have a fitted effect of over 70% in size
Starred values were filed as active, the others as inactive; i = inactive; ? = inconclusive; · = no result shown; [ ] = another dose, or the depositor's remark. Rows were chosen to be rich in hits. Some 10% of all compounds tested hit in one or more screens of this group. Unless noted, the call rests on the fitted dose curve; in most records, active means well fitted curve in the direction sought with a large enough effect; inconclusive means small, poorly fitted or top-dose-only effect, or another doubt; inactive means no such curve, though single readings can be large; an effect the other way counts as inactive or inconclusive. Potency means the concentration at half of the fitted maximal effect.

SMILES | NPR1 antag | 3T3 cytotox | FLuc inh-1 | HEK cytotox | GPT2 inhibitor | FLuc SDR -ATP | FLuc SDR ATP | FLuc inh-2
Cc1ccc2oc(=O)c(-c3nc(-c4cccs4)no3)cc2c1 | · | · | · | · | · | 14.4% | 12.9% | -13.6%
CCc1nc2c(c(-c3ccc(O)cc3)n1)CCN(C(=O)Cc1ccc(OC)cc1)CC2 | · | -27.8% | · | -7.7% | i | · | · | ·
CC(C)(C)OCC1CN(Cc2cccs2)S(=O)(=O)c2cnccc2O1 (stereo unspecified) | · | ? | · | ? | -0.5%[27.3 µM] | · | · | ·
Cc1cccc(NC(=O)Nc2ccc(C)n(CC(=O)N(C)C)c2=O)c1 | 3.4% | i | ? | 8.0% | 0.6% | · | · | ·
CC(=O)Nc1cccc(-c2ccc(COc3ccc4c(cnn4CCC(=O)O)c3)cc2)c1 | -13.3%[70.6 µM] | ? | 0.708µM* | ? | i | ? | ? | 1.01µM*
Cc1c(CC(=O)NC2CCOCC2)c2c(n1CCc1ccccc1)CCCC2=O | 1.1% | -1.9% | i | i | -7.7% | · | · | ·
COc1ccc(F)cc1-c1ccc(COc2ccc3c(cnn3CCC(=O)O)c2)cc1 | 1.8%[70.6 µM] | -31.2%[138 µM] | 22.4µM* | ? | 4.8%[88.5 µM] | 15.8%[49.3 µM] | 9.7%[49.3 µM] | ?
O=C(NCc1ccccc1)C1CN(c2ccnc3ccnn23)C1 | · | ? | · | ? | -7.1%[88.5 µM] | · | · | ·
C[C@]1(OC(=O)/C=C\c2ccc(O)cc2)C[C@@H](O)[C@]2(O)C=CO[C@@H](O[C@@H]3O[C@H](CO)[C@@H](O)[C@H](O)[C@H]3O)C12 (stereo partly specified) | · | · | · | · | 1.9%[27.3 µM] | · | · | ·
O=C(NCC1CC1)c1ccc2nnc(C3CC3)n2c1 | · | -0.4%[138 µM] | · | i | -20.7%[88.5 µM] | · | · | ·
Cc1ccc(NC(=O)Nc2ccc(C)n(CC(=O)NCCC(C)C)c2=O)cc1 | ? | 35.5µM* | 0.562µM* | 28.2µM* | 3.5% | ? | ? | 1.11µM*
COc1ccc(-c2noc([C@@H]3CCCN3C(=O)c3ccc(Cl)cc3)n2)cc1OC | -0.5% | ? | i | ? | i | · | · | ·
Cc1ccc2nc(-c3cccc(NC(=O)CSc4ccc(Cl)cc4)c3)oc2c1 | · | · | · | · | · | 31.4% | 18.1% | ?
O=C(NCc1ccc2c(c1)OCO2)C1CCN(c2nc3ncccc3o2)CC1 | · | -26.8% | · | ? | i | · | · | ·
COc1ccc(-c2ccccc2C(=O)NC2CCc3ccccc32)nn1 (stereo unspecified) | · | 0.2% | · | 1.4% | · | · | · | ·
Cc1nccn1CCN(C)c1ccc(-c2nc(COc3ccccc3)no2)cn1 | ? | ? | 12.6µM* | ? | -1.7% | 19.7% | 18.3% | 9.89µM*
COc1ccc(NC(=O)Nc2ccc(C)n(CC(=O)NCC(C)C)c2=O)cc1 | -15.3% | -17.3% | 1.58µM* | -29.0% | i | 7.85µM* | ? | 3.51µM*
Cn1ccnc1CN1C(=O)CO[C@H](c2ccc(NC(=O)Nc3ccccc3)cc2)[C@H]1CO | -0.3% | 1.9% | 10µM* | -3.9% | 1.4% | 17.8% | 13.4% | ?
O=C(NCC(F)(F)F)C1CCCN1c1nc2ncccc2o1 (stereo unspecified) | -0.8%[70.6 µM] | i | i | i | -15.9%[88.5 µM] | 11.2%[49.3 µM] | 7.1%[49.3 µM] | 5.9%[49.3 µM]
O=C(c1ccccc1Cl)N1CCCC2(CNc3ncccc3[S+](=O)([O-])N2)C1 (stereo unspecified) | · | -1.3% | · | -6.5% | · | · | · | ·
O=C(O)c1cccc(-c2noc(-c3ccccc3C(F)(F)F)n2)c1 | · | · | · | · | · | 25.5% | 0.124µM* | 0.0624µM*
C[S+](=O)([O-])N1CCC(Cn2ccc3c(N4CCOCC4)nc(-c4cncnc4)cc32)CC1 | -9.2% | ? | i | -15.2% | ? | · | · | ·
Cc1nsc(NC(=O)NCc2cccc(Cl)c2Cl)n1 | -25.9% | ? | i | ? | -13.3% | · | · | ·

High-throughput results: PubChem BioAssay, National Center for Advancing Translational Sciences (NCATS)
